Results: the supplement of paper PMC4100887
± gives the standard deviation of the averaged measurements.

Key:
[1] = system: IMR-90; experiment: relative cell viability (ATPlite) vs untreated control (fraction); higher = less toxic; conditions: 1 µM; 72 h
[2] = system: K562; experiment: as above; conditions: 1 µM; 72 h
[3] = system: K562; experiment: relative cell viability (ATPlite) vs untreated control, with imatinib (fraction); higher = less toxic; conditions: 1 µM; 72 h; imatinib 0.125 µM

| SMILES | relative cell viability [1] | relative cell viability [2] | relative cell viability [3] |
| --- | --- | --- | --- |
| CC[C@H](CO)Nc1nc(NCc2ccccc2O)c2ncn(C(C)C)c2n1 [Olomoucine II] | 1.07 ± 0.073 | 0.758 ± 0.02 | 0.715 ± 0.028 |
| OCC(O)CCO/N=C1\C(c2c(O)[nH]c3ccccc23)=Nc2ccccc21 (centres undefined) [Indirubin Derivative E804] | 0.974 ± 0.098 | 0.753 ± 0.058 | 0.644 ± 0.071 |
| COc1ccc(Cl)cc1NC(=O)Nc1cc(C)nc2ccccc12 [IGF-1R Inhibitor II] | 1.04 ± 0.08 | 0.933 ± 0.014 | 0.798 ± 0.018 |
| COc1ccc(-c2cnc3c(-c4ccsc4)cnn3c2)cc1 [VEGF Receptor 2 Kinase Inhibitor IV] | 0.993 ± 0.1 | 0.893 ± 0.072 | 0.726 ± 0.067 |
| CSc1nc(-c2ccnc(NC(C)c3ccccc3)c2)c(-c2ccc(F)cc2)[nH]1 (centres undefined) [p38 MAP Kinase Inhibitor III] | 1.03 ± 0.072 | 0.909 ± 0.024 | 0.735 ± 0.038 |
| N#C/C(=C(/N)Sc1ccccc1N)c1cccc(C(O)c2ccncc2)c1 (centres undefined) [MEK Inhibitor I] | 1.02 ± 0.1 | 0.732 ± 0.045 | 0.581 ± 0.03 |
| Cc1ncc2ccccc2c1C#N [4-Cyano-3-methylisoquinoline] | 0.955 ± 0.066 | 0.917 ± 0.06 | 0.828 ± 0.032 |
| c1nc2c(NC3CCCCC3)nc(Nc3ccc(N4CCOCC4)cc3)nc2[nH]1 [Reversine] | 0.936 ± 0.08 | 0.578 ± 0.048 | 0.398 ± 0.075 |
